Data published in the OligoGym collection.

Target: MMP20
Test: pooled miR-30 sensor sort-seq; sequence = guide strand
Details: shRNA
Also: reference of the scale not given here.

Row | Sequence | sensor-assay potency score (higher = more potent)
1 | TAGTCTTTTTCCATTTTCCTTT | -0.827
2 | TGTAGCTCCTTAATCTTCCTTA | -0.0346
3 | TAATTCTACAGCAGCATCGATT | -0.811
4 | TTTCACATCATCTTTGGGGAGG | -0.942
5 | TATTTGTGTAATATTTGTCAAG | -1.1
6 | TTCCTTATCATGGAATTGCTTC | -0.732
7 | TTCTTGTACTTATAAGTTGGGT | -0.728
8 | TTCTTGATCACGTTCATTGTGG | -0.0903
9 | TTTCCTTTTCCTTTCGTCGTAG | 0.328
10 | TTCTACAGCAGCATCGATTTGG | -0.442
11 | TTAATTCTACAGCAGCATCGAT | -0.771
12 | TTTCCTTTCGTCGTAGCTGTAG | -0.397

Target: MMP27
Test: as above
Details: shRNA

Row | Sequence | sensor-assay potency score (higher = more potent)
13 | TAGTTTATTATTCTGTAGGTGA | -0.199
14 | TTAATTCAAACTCAACATCCGT | -0.367
15 | TTGTGGTCTTATCACAGACGGC | -1.63
16 | TAATTCAAACTCAACATCCGTG | 0.0831
17 | TAATTTGGGAACATCAAGGCTG | 0.912
18 | TTTCTTGTGGTCTTATCACAGA | -0.677
19 | ATTCTTTGTCTTAATGTCGTAT | -0.054
20 | TTTGGGAACATCAAGGCTGTTT | -0.134
21 | TATTTCAAGAGAGTAGAACTGG | 0.764
22 | TAGGTTTTTCTTGTGGTCTTAT | -0.201
23 | TATTCTTTGTCTTAATGTCGTA | -0.516
24 | AAGAACATTACTTCTCTGCGGA | 0.732

Target: MMS22L
Test: as above
Details: shRNA

Row | Sequence | sensor-assay potency score (higher = more potent)
25 | TATATTTTAATACTTCACCAAG | -1.14
26 | TTCTTGAACACCATCAATGTAT | -0.0869
27 | TTAAGTAGTTTATTCAACCAGT | -0.299
28 | TTTATCGCAACAGCAAGTCTTC | -0.217
29 | TAATCCACCAACTAAAACCTAA | -0.962
30 | TTGCTGACAACATAGGTGCAGG | -1.03
31 | TTTTTTAACAACTTTTGCCAGA | -0.793
32 | TTTGAGATTGACAACACACGAT | 0.337
33 | TATCTTGCTACAACTTGAGGGC | -0.184
34 | TTGAGATTGACAACACACGATA | -0.65
35 | TTCTTCTAGAATGACACCCTGA | 0.182
36 | TAATCTTGTCAGTTTGACCAAC | -0.606
